KCNQ2 block: inhibitors of rat KCNQ2 potassium channel; CHO-K1 KCNQ2, FluxOR thallium flux, 20 min; active compounds read low; B-score at 10 µM; 1.1% of 310,000 active;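 active means fluorescence ratio B-score at most minus 3 library SDs, with starting brightness B-score within 2 library SDs, cut at about -5.5 in these data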
Target sequence (O88943 whole entry, looked up): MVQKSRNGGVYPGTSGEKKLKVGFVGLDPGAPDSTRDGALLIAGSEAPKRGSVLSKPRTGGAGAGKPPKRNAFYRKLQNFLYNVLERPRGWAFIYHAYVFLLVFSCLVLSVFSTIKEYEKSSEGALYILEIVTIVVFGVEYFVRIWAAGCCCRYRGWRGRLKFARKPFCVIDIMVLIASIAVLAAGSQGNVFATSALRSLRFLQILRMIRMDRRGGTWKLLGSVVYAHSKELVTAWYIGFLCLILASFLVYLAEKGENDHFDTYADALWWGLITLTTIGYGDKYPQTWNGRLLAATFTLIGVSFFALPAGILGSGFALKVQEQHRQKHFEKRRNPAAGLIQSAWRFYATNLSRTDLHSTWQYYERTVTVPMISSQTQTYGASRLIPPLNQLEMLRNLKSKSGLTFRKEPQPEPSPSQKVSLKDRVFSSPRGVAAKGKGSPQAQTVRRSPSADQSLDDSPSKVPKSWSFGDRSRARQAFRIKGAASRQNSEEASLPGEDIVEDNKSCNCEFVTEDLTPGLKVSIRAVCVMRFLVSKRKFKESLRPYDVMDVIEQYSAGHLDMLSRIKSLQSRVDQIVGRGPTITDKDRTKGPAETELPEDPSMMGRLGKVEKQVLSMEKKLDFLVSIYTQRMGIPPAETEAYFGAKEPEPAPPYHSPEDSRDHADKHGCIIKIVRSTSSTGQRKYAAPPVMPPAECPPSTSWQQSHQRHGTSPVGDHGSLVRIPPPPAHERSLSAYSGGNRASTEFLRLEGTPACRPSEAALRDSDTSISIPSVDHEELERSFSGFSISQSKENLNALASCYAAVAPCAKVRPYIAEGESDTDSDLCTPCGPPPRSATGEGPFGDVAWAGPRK
KCNQ2 enhance: potentiators of rat KCNQ2 potassium channel | O88943 | CHO-K1 KCNQ2, FluxOR thallium flux fluorescence; active compounds read high | B-score at 10 µM | 0.54% of 310,000 active | AID 2239;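 active means fluorescence ratio B-score at least 3 SD of library B-scores, with initial fluorescence B-score within 3 of them, cut at about 5.3 in these data; same plate scores as AID 2156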;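 further: B-score of peak minus minimum over baseline fluorescence ratio after K+ and Tl+ stimulus; positive B-score means potentiation of KCNQ2 with more thallium influx and brighter signal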
KCNQ2 inh conf: confirmation of rat KCNQ2 potassium channel inhibitors; shares compounds with KCNQ2 block; KCNQ2-expressing cells, thallium flux, inhibition; active compounds read low; activity change, negative = inhibition, % at 10 µM; 57% of 1,000 active; AID 493025
KCNQ1 spec: selectivity of KCNQ2 inhibitors against human KCNQ1. KCNQ1-expressing cells, FluxOR thallium flux fluorescence; active compounds read low. activity change, negative = inhibition, % at 10 µM. shares compounds with KCNQ2 block. 15% of 1,000 active;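 active means activity change at least 3 SD of negative controls below their mean in both duplicate wells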;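 further: CHO cells stably transfected with KCNQ1 and depolarized by potassium stimulus; peak minus minimum fluorescence over baseline after thallium addition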
CHO Tl ctr: counter-screen for KCNQ2 inhibitors: effect in parental CHO cells. 14% of 1,000 active. activity change, % at 10 µM. thallium flux counter-screen; active compounds read low. shares compounds with KCNQ2 block
KCNQ2 patch conf: confirmation of rat KCNQ2 potassium channel inhibitors; shares compounds with KCNQ2 block; KCNQ2-expressing cells, automated patch clamp current; calls only at 10 µM; 49% of 550 active; AID 588531
A number is an active result. Compounds with a hit are over-represented: about 1.6% of the library has one in this group of screens. Unless noted, how the calls were made is not given here.

Screening COc1ccc(-c2cc(C)no2)cc1S(=O)(=O)N(C)c1ccc(C)c(C)c1 returned KCNQ2 block inactive.
Screening ClC(Cl)c1nnc(-c2ccccc2)c(-c2c[nH]c3ccccc23)n1 returned KCNQ2 block inactive.
For Cc1nnc(SCC(=O)NC(C)(C)C)n1NCc1cccc(Br)c1 the results were KCNQ2 block inactive.
`O=C(NCc1cccc(F)c1)C1CCC(=O)N(C2CC2)C1` (configuration not stated) gave KCNQ2 block inactive.
For CC(C(=O)NCC1CCCCC1)N(C)Cc1ccc(Cl)cc1 (configuration not stated) the results were KCNQ2 block -6.7, KCNQ2 enhance inactive, KCNQ2 inh conf inactive, KCNQ1 spec inactive and CHO Tl ctr inactive.
Screening COc1ccc(-c2cc(C(F)F)n3ncc(C(=O)N4CCc5ccccc5C4)c3n2)cc1 returned KCNQ2 block inactive.
Screening CCCNC(=O)NC(=O)CSc1nc2ccccc2c(=O)n1Cc1ccncc1 returned KCNQ2 block inactive and KCNQ2 enhance inactive.
For CCC(C)N(NC(C)=O)c1nc(Cl)nc(NC(C)(C)C)n1 (configuration not stated) the results were KCNQ2 block inactive and KCNQ2 enhance inactive.
For COc1ccccc1NC(=O)C(=O)NCC(c1ccco1)N1CCc2ccccc21 (configuration not stated) the results were KCNQ2 block -7.2, KCNQ2 enhance inactive, KCNQ2 inh conf inactive, KCNQ1 spec inactive and CHO Tl ctr inactive.
NS(=O)(=O)c1ccc(CCNc2ncnc3c2c(-c2ccccc2)cn3-c2ccc(F)cc2)cc1 was read as KCNQ2 block inactive and KCNQ2 enhance inactive.
Screening Cc1ccc(O)c(C(=O)c2cnc3c(c2)COc2ccc(C)cc2-3)c1 returned KCNQ2 block -6.81, KCNQ2 enhance inactive, KCNQ2 inh conf inactive, KCNQ1 spec inactive and CHO Tl ctr inactive.
`O=C(OCC(=O)c1c[nH]c2ccccc12)c1cc2ccccc2cc1O` gave KCNQ2 block inactive and KCNQ2 enhance inactive.
O=S(=O)(c1ccccc1)N(CC(O)Cn1c2ccccc2c2ccccc21)c1ccccc1 (configuration not stated) was read as KCNQ2 block -9.6, KCNQ2 enhance inactive, KCNQ2 inh conf inactive, KCNQ1 spec inactive and CHO Tl ctr inactive.
Screening COc1ccc(Cl)cc1C(=O)NCCN(C)C returned KCNQ2 block inactive and KCNQ2 enhance inactive.
C[C@@H](C(=O)NCC1CC1)[C@@H]1C[C@@]1(C)[C@@H](NC(=O)OCc1ccccc1)c1ccccc1 was read as KCNQ2 block inactive.
Screening COc1ccccc1CNC(=O)CSC1=NCCS1 returned KCNQ2 block -6.8, KCNQ2 enhance inactive, KCNQ2 inh conf inactive, KCNQ1 spec inactive and CHO Tl ctr inactive.
Screening CCOc1ccc(C(=O)CC(=O)C(=O)NCCc2ccc(OC)c(OC)c2)cc1 returned KCNQ2 block inactive.
For CCOC(=O)C(Cc1ccccc1)C(=O)NCc1cccnc1 (configuration not stated) the results were KCNQ2 block inactive and KCNQ2 enhance inactive.
For O=C(COC(=O)c1ccc2ccccc2n1)c1ccc(F)cc1 the results were KCNQ2 block inactive and KCNQ2 enhance inactive.
For O=P(c1ccccc1)(c1ccccc1)N(c1ccccc1)c1ccccc1 the results were KCNQ2 block -6.8, KCNQ2 enhance inactive, KCNQ2 inh conf -20%, KCNQ1 spec inactive, CHO Tl ctr inactive and KCNQ2 patch conf active.
COc1cc2cc(C(c3nnnn3C3CCCC3)N(C)C3CCCCC3)c(=O)[nH]c2cc1OC (configuration not stated) was read as KCNQ2 block -9, KCNQ2 enhance inactive, KCNQ2 inh conf -36%, KCNQ1 spec inactive, CHO Tl ctr inactive and KCNQ2 patch conf active.
Screening Cn1cc([C@@H]2C[C@H]3CN(C4CCCC4)C(=O)[C@]34CCCN24)c(-c2ccccc2)n1 returned KCNQ2 block inactive.
Screening O=S(=O)(Oc1ccccc1N1CCCCC1)c1ccccc1 returned KCNQ2 block inactive and KCNQ2 enhance inactive.
C=CCn1c(/N=C/c2ccc(N(C)C)cc2)nc2ccccc21 was read as KCNQ2 block -7.3, KCNQ2 enhance inactive, KCNQ2 inh conf inactive, KCNQ1 spec inactive and CHO Tl ctr inactive.
For COc1cc(/C=C(\NC(C)=O)C(=O)N2CCCCC2)ccc1OC(C)=O the results were KCNQ2 block inactive.
For Cc1n[nH]c(C)c1S(=O)(=O)N1CCC(C(=O)Nc2cccc(F)c2)CC1 the results were KCNQ2 block inactive and KCNQ2 enhance inactive.
Screening O=[N+]([O-])c1cccc(/C=N\N2CCN(Cc3ccccc3Cl)CC2)c1 returned KCNQ2 block -7.3, KCNQ2 enhance inactive, KCNQ2 inh conf inactive, KCNQ1 spec inactive and CHO Tl ctr inactive.
For CCOC(=O)C1C(=O)C=C(c2ccc(C)cc2)CC1c1ccccc1 (configuration not stated) the results were KCNQ2 block -7.2, KCNQ2 enhance inactive, KCNQ2 inh conf -26%, KCNQ1 spec inactive, CHO Tl ctr inactive and KCNQ2 patch conf inactive.
For CC(NC(=O)c1cccs1)C(S)c1ccccc1 (configuration not stated) the results were KCNQ2 block -11, KCNQ2 enhance inactive, KCNQ2 inh conf inactive, KCNQ1 spec inactive and CHO Tl ctr inactive.
For Cc1ccccc1Nc1nc(N)c2ccccc2n1 the results were KCNQ2 block inactive and KCNQ2 enhance inactive.
For CC(C)c1ccc(N(C(=O)c2ccc3c(c2)OCO3)C2C=CS(=O)(=O)C2)cc1 (configuration not stated) the results were KCNQ2 block inactive.
Cc1ccc(Oc2cc(C)nc(-c3ccccc3O)n2)cc1 was read as KCNQ2 block inactive.
`COc1ccc(CCN(Cc2cc3ccc(C)cc3n3nnnc23)C(C)=O)cc1OC` gave KCNQ2 block inactive and KCNQ2 enhance inactive.
Screening COc1cc(-c2noc(CCCC(=O)NC3CCCCC3)n2)cc(OC)c1OC returned KCNQ2 block inactive and KCNQ2 enhance inactive.
For Cc1ccc(-c2csc(N3C(=N)SCC3=O)n2)cc1 the results were KCNQ2 block inactive and KCNQ2 enhance inactive.
`Cc1ccc(C(=O)CCC(=O)Nc2ccccc2F)cc1` gave KCNQ2 block inactive and KCNQ2 enhance inactive.
Nc1ncnc(Oc2cccc3cccnc23)c1[N+](=O)[O-] was read as KCNQ2 block inactive.
Screening CCOC(=O)c1ccc(NC(=O)C(C)Sc2nc(O)c(-c3ccccc3)c(=O)[nH]2)cc1 (configuration not stated) returned KCNQ2 block inactive.
For COc1ccc(C(=O)NNc2ccccc2)cc1 the results were KCNQ2 block inactive.
`Cc1ccc(-c2csc(NC(=O)C3=NN(c4ccccc4)C(=O)CC3)n2)cc1` gave KCNQ2 block inactive and KCNQ2 enhance inactive.
CN1/C(=C\C(=S)NC(=O)c2cccc(Br)c2)C(C)(C)c2ccccc21 was read as KCNQ2 block -7.8, KCNQ2 enhance inactive, KCNQ2 inh conf -22%, KCNQ1 spec inactive, CHO Tl ctr inactive and KCNQ2 patch conf active.

Screens from PubChem.
